The list is not random: actives were taken first. Their share in the collection is about 2.6%.
CF NFkB block: cystic fibrosis NF-kB activation inhibition | KKLEB NF-kB-GFP reporter, PAF-induced, GFP fluorescence overnight | inhibition, % at 5 µM | 360,000 tested, 0.86% active | AID 588850;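 active means at least 50% inhibition at 5 µM, scaled per plate between neutral and stimulator controls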;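 further: PAF is a Pseudomonas aeruginosa culture filtrate used as stimulus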
Shn3 inh set2: Schnurri-3 reporter inhibition in Clone20 osteoblasts; Clone20 osteoblast Shn3 3'UTR firefly luciferase, 24 h; inhibition, % at 12.5 µM; 360,000 tested, 0.52% active;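 active means mean inhibition of at least 75% with every replicate also reaching 75%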
KKLEB cytotox: CF airway cell cytotoxicity counter-screen. KKLEB CF airway cells viability, ATPlite luminescence, overnight; hits give low values; cells stimulated with P. aeruginosa culture filtrate. activity change (cytotoxicity), % at 5 µM. 360,000 tested, 0.36% active;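 active means corrected activity change at or below -50% at 5 µM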
HIF-2a inh: HIF-2a inhibition | 786-0 RCC cells HIF-2a reporter, luciferase luminescence, overnight | inhibition, % at 18.8 µM | 360,000 tested, 0.72% active;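 active means inhibition of the luminescence signal of 40% or more relative to plate controls, in a single-dose primary screen at 18.75 µM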
Peg3 promoter: reduces Peg3 promoter-driven luciferase expression in HeLa. HeLa PEG-Prom luciferase reporter, luminescence, overnight. 360,000 tested, 1.7% active. inhibition, % at 20 µM. AID 588405;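 active means inhibition of at least 50% at 20 µM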
Of the large screens only hits and unclear results are named; the others gave an inactive call; ! = not confirmed by another sample.

O=C(Oc1c(CN2CCOCC2)cc(Cl)c2cccnc12)c1ccccc1	none
CCCCN(CC)CCNC(=O)c1cc2c(-c3ccc(Cl)cc3)nn(C)c2s1	Peg3 promoter 103
CCN(CC)CCNC(=O)c1ccc(N2CCCCC2)c(NS(=O)(=O)c2ccc(C)cc2)c1	none
CCOc1cc(S(=O)(=O)NCC2CCCO2)ccc1F (stereo not drawn)	none
CCOC(=O)N1CCN(c2ncnc3c2[nH]c2ccc(F)cc23)CC1	none (no result: Shn3 inh set2)
CCCCCCn1ccc(=N)cc1	Shn3 inh set2 86.4
Cc1c(CCC(=O)NCCCCCC(=O)O)c(=O)oc2c(C)c3oc4c(c3cc12)CCCC4	none
COc1ccc(-c2ncncc2-c2csc(C)n2)c(O)c1OC	none
C=CCNCC(=O)N1N=C(c2ccc3ccccc3c2)CC1c1ccc(OC)cc1 (stereo not drawn)	Peg3 promoter 66
O=C(Nc1nc(-c2ccccc2)cs1)c1ccc2c(c1)S(=O)(=O)c1ccccc1C2=O	KKLEB cytotox -57
COc1ccc(C=C(C(C)=O)C(=O)c2ccccc2)cc1	none
CN1CCN(C2Cc3cc(Cl)ccc3Sc3cc(F)ccc32)CC1 (stereo not drawn)	Peg3 promoter 91
COc1ccc(-c2nn(-c3ccccc3)cc2/C=N/Nc2ccc(S(N)(=O)=O)cc2[N+](=O)[O-])cc1OC	CF NFkB block 58.2, KKLEB cytotox -66.2
Cc1cc(C)cc(NC(=O)c2ccc([N+](=O)[O-])o2)c1	CF NFkB block 85, KKLEB cytotox -68, Peg3 promoter 75
O=S(=O)(Nc1ccccc1N1CCCCC1)c1ccc(F)cc1F	none
CC1=C(CC(=O)c2ccccc2)C(=O)c2ccccc2C1=O	CF NFkB block 77
CC1(Cc2ccc(Cl)s2)C(=O)Nc2c(Cl)ccc(Cl)c21 (stereo not drawn)	none
Cc1ccc(NC(=O)c2ccc(OCC3CCCO3)cc2)nc1 (stereo not drawn)	none
COc1ccc(C(C(=O)NCC2CCCO2)N(C(=O)c2snc(C(N)=O)c2N)c2ccccc2C)cc1OC (stereo not drawn)	none
CCOC(=O)c1c(-c2ccccc2)csc1NC(=O)c1ccc(N2C(=O)CCC2=O)cc1	CF NFkB block 69, KKLEB cytotox -57
CC(C)(C)OC(=O)N1CCC(NC(=O)c2nc[nH]c2C(=O)NCc2ccccc2)CC1	none
CCN(CC)CCOC(=O)C(c1ccccc1)c1ccccc1	KKLEB cytotox -91
COCC(=O)Nc1ncc(S(=O)(=O)c2ccc([N+](=O)[O-])cc2)s1	none
Cc1[nH]c2c(ccc3ccccc32)c1C1C(CCN)C1(C)C (stereo not drawn)	Peg3 promoter 100.1
COc1ccc(/C=C2\SC(=S)N(CCC(=O)NCCCn3ccnc3)C2=O)cc1	HIF-2a inh 40
CC(C)CNC(=O)COC(=O)c1c2c(nc3ccccc13)/C(=C\c1cccs1)CC2	none
CCC(C)(C)NC(=O)C(c1ccc(F)cc1)N(Cc1cccc(OC)c1)C(=O)c1cnccn1 (stereo not drawn)	Peg3 promoter 58
O=C(NCc1nnnn1-c1ccc(F)cc1)c1cc2ccccc2o1	none
CC1CC(=O)c2c(cc3c(-c4c(O)cc(O)c5c(O)c6c(cc45)OC(C)CC6=O)c(O)cc(O)c3c2O)O1 (stereo not drawn)	CF NFkB block 53.2, HIF-2a inh 91.0, Peg3 promoter 104.7
COc1ccc(CC2(CO)CCN(CC3=Cc4cc(Cl)ccc4OC3)CC2)cc1	Shn3 inh set2 90
CCN1CCC(O)(/C=C/c2ccc(C(C)C)cc2)C(C(=O)/C=C/c2ccc(C(C)C)cc2)C1 (stereo not drawn)	Peg3 promoter 103.6
CC(C)(C)OC(=O)NCCCCCNC(=O)c1nc[nH]c1C(=O)NCc1ccc(CNC(=O)OC(C)(C)C)cc1	Shn3 inh set2 89, Peg3 promoter 80
C/C(=N\NC(=O)c1nnn(-c2nonc2N)c1CN(C)c1ccccc1)c1ccccn1	Shn3 inh set2 91.8, Peg3 promoter 67.6
CCC(C)Nc1nc(N)c([N+](=O)[O-])c(Nc2cc(OC)ccc2OC)n1 (stereo not drawn)	none
Cc1cc(C(=O)COc2cccnc2[N+](=O)[O-])c(C)n1-c1ccccc1	Shn3 inh set2 90, HIF-2a inh 74, Peg3 promoter 73
COC1=C(OC)C(=O)C(Sc2ccc3ccccc3c2)=CC1=O	Shn3 inh set2 87, HIF-2a inh 49, Peg3 promoter 64
COC(=O)c1cccc(NC(=O)/C=C/c2ccc3c(c2)OCO3)c1	HIF-2a inh 50
COCCOC(=O)c1[nH]c2c(c1C)C(=O)CC(c1cc(OC)c(OC)c(OC)c1)C2 (stereo not drawn)	none
COc1ccc(OC)c(N/C(=N/C(=S)Nc2ccccc2)Nc2nc(C)cc(C)n2)c1	none
COc1ccc(CCNCc2ccc(-c3ccccc3)cc2)cc1OC	Peg3 promoter 87
CCCCCc1c(C)c(C#N)c2nc3ccccc3n2c1-n1ccnc1C	none
CCOc1cc(CNc2ncn[nH]2)ccc1OCC(=O)NC(C)(C)C	none
Cc1ccc(-c2nn(-c3ccccc3)cc2C=C2C(=O)CC(C)(C)CC2=O)cc1	none
COCCOC1CCN(C(=O)C2CCC(=O)N(CCc3ccc(OC)cc3)C2)CC1 (stereo not drawn)	none
COc1cccc(-c2sc3cc(OC)c(OC)cc3c2-c2ccc(OCCN3CCCCC3)cc2)c1	Peg3 promoter 97
C=C(NC(=O)C(=C)NC(=O)c1csc(C2=NC3c4csc(n4)C4NC(=O)c5csc(n5)C(C(C)(O)C(C)O)NC(=O)C5CSC(=N5)/C(=C/C)NC(=O)C(C(C)O)NC(=O)c5csc(n5)C3(CC2)NC(=O)C(C)NC(=O)C(=C)NC(=O)C(=C)NC(=O)C(C(C)C)NC2C=Cc3c(C(C)O)cc(nc3C2O)C(=O)OC4C)n1)C(N)=O (stereo not drawn)	Shn3 inh set2 85.5, HIF-2a inh 63.6, Peg3 promoter 81.2
Cc1ccc(/C=N/Nc2ccnc3cc(Cl)ccc23)c(C)c1	Peg3 promoter 110.8
Cc1cccc(NC(=O)[C@@H]2CCCN2C(=O)OC(C)(C)C)c1	none
CCN(CC)c1ccc(/C=C(\C#N)c2ccccn2)cc1	KKLEB cytotox -50.3
CCCCCCCCCCCCCCCC[n+]1ccccc1	CF NFkB block 62, Shn3 inh set2 97, KKLEB cytotox -50!, HIF-2a inh 93, Peg3 promoter 97
Cc1cc(N2CCN(C)CC2)nc2ccc(NC(=S)N3CCCCC3)cc12	none
O=C(NC(Nc1ncc(S(=O)(=O)c2ccc([N+](=O)[O-])cc2)s1)(C(F)(F)F)C(F)(F)F)c1ccc(Cl)cc1	KKLEB cytotox -55.2
CCCCCc1cc(=O)oc2c(C(CCN3CCCC3)c3cc(OC)c(OC)c(OC)c3)c(OC)cc(OC)c12 (stereo not drawn)	Peg3 promoter 102
O=C(c1ccc(CSc2nc3ccncc3[nH]2)cc1)N1CCCCCC1	none
Cc1cccc(NC(=O)c2cc3c(=O)n4ccccc4nc3n(CC(C)C)c2=N)c1	Peg3 promoter 54.0
CCC(=O)NNc1nc2c(C)cc(C)cc2s1	none
CC1CC(C)C[N+](=C2C=C(N3CCCC3)CC(C)(C)C2)C1 (stereo not drawn)	Shn3 inh set2 89
O=C(Cc1ccccc1)NNC(=O)Nc1cccc(Cl)c1	none
Clc1ccc2c(N/N=C/c3cccnc3)ccnc2c1	none
